Here are results for eight molecules from PubChem BioAssay (Tox21).

Results filed as inconclusive are left out. The source holds several records for some structures; these can differ, active in one and inactive in another. Calls of active or inactive are those of the source. Unless noted, calls come from the whole dose curve; as a rule, active = well fitted curve in the direction sought with a large enough effect in the repeat runs; inconclusive = weak or mixed curves; inactive = no such curve, though single readings can be large; an effect the other way counts as inactive or inconclusive.

A short description of assay [1]: qHTS assay to identify small molecule agonists of the peroxisome proliferator-activated receptor delta (PPARd) signaling pathway - cell viability counter screen (AID 743211). Note: nearly all actives have a fitted effect of over 55% in size. The essentials: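 PPARd-bla HEK293H cells (3000/well) were pre-incubated 5 h at 37 C, then exposed to compound for 17 h at 37 C. After 2 h with LiveBLAzer substrate, CellTiter-Glo was added to the same wells; luminescence read after 30 min at room temperature.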

Assay [2] addresses Peroxisome proliferator-activated receptor delta (Homo sapiens) (UniProt Q03181). Nature of the assay: qHTS assay to identify small molecule agonists of the peroxisome proliferator-activated receptor delta (PPARd) signaling pathway (AID 743212; calls by dose curve). The essentials: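 GeneBLAzer PPARd UAS-bla HEK293H cells (beta-lactamase reporter under UAS control), plated and rested 5 h at 37 C, then exposed to compounds in DMSO at 37 C; LiveBLAzer B/G FRET substrate added, 2 h room temperature, fluorescence read.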

Assay [3] can be described thus: qHTS assay to identify small molecule antagonists of the peroxisome proliferator-activated receptor delta (PPARd) signaling pathway - cell viability counter screen (AID 743213). Note: nearly all actives have a fitted effect of over 50% in size. The essentials:
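Same-well viability: cells pre-incubated 5 h, dosed with compound plus 300 nM L165041, kept 17 h at 37 C, FRET substrate 2 h RT, then CellTiter-Glo 30 min RT and luminescence.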
In general terms: Quantitative high-throughput screening tests each substance at several concentrations.

For assay [4], the target named is Peroxisome proliferator-activated receptor delta (Homo sapiens) (UniProt Q03181). The experiment in a line: qHTS assay to identify small molecule antagonists of the peroxisome proliferator-activated receptor delta (PPARd) signaling pathway (AID 743215; active = well fitted inhibition curve with a large enough effect in the signal ratio in the repeat runs, not every such curve was filed as active; the % refers to the signal ratio;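 note: cells stimulated with agonist L165041 at 300 nM final during compound exposure; series mostly up to about 62 µM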). The essentials:
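PPARd UAS-bla HEK293H cells were pre-incubated 5 h at 37 C, then given test compounds in DMSO plus agonist L165041 (300 nM final). After 17 h at 37 C, beta-lactamase FRET substrate was added; fluorescence read after 2 h at room temperature.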

A short description of assay [5]: qHTS assay to identify small molecule agonists of the farnesoid-X-receptor (FXR) signaling pathway - cell viability counter screen (AID 743218). Note: nearly all actives have a fitted effect of over 45% in size. The essentials:
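FXR-UAS-bla HEK 293T cells, plated 5 h at 37 C, were exposed to compounds for 16 h at 37 C. CellTiter-Glo was then added to the same wells as the bla readout; luminescence read after 30 min at room temperature.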

Assay [6] is described as follows: qHTS assay to identify small molecule antagonists of the farnesoid-X-receptor (FXR) signaling pathway - cell viability counter screen (AID 743221; active = well fitted cell-killing curve with a large enough effect in the repeat runs, not every such curve was filed as active; note: nearly all actives have a fitted effect of over 50% in size). A digest of the protocol: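 GeneBLAzer FXR-UAS-bla HEK 293T cells, compound plus chenodeoxycholic acid (50 uM final), 16 h at 37 C. CellTiter-Glo added to the same wells after the beta-lactamase read; luminescence read after 30 min at room temperature as viability.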

Assay [7] concerns the target Vitamin D3 receptor (Homo sapiens) (UniProt P11473). Nature of the assay: qHTS assay to identify small molecule agonists of the vitamin D receptor (VDR) signaling pathway (AID 743222; calls by dose curve). The essentials: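 VDR-bla cells were plated 4 h at 37C/5% CO2, then exposed to compounds in DMSO for 16 h. After LiveBLAzer B/G FRET substrate addition and 2 h at room temperature, beta-lactamase reporter fluorescence was read.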

Assay [8] shares this target. Nature of the assay: qHTS assay to identify small molecule antagonists of the vitamin D receptor (VDR) signaling pathway (AID 743223; active = well fitted inhibition curve with a large enough effect in the signal ratio in the repeat runs, not every such curve was filed as active; the % refers to the signal ratio). The essentials:
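VDR-bla cells were treated with compound plus 3 nM final 1alpha,25-dihydroxyvitamin D3 for 16 h at 37C. Beta-lactamase reporter read by B/G FRET substrate fluorescence after 2 h at room temperature. qHTS format.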

Assay [9] in a line: qHTS assay to identify small molecule agonists of the vitamin D receptor (VDR) signaling pathway - cell viability counter screen (AID 743224). Note: series mostly up to about 63 µM; nearly all actives have a fitted effect of over 50% in size. The essentials: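 VDR-bla cells were preincubated 4 h at 37C/5% CO2, then exposed to compounds for 16 h. After the 2 h room-temperature bla FRET read, CellTiter-Glo was added to the same wells and luminescence read after 30 min.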
The nature of assay [10]: qHTS assay to identify small molecule antagonists of the vitamin D receptor (VDR) signaling pathway - cell viability counter screen (AID 743225). Note: nearly all actives have a fitted effect of over 50% in size. The essentials: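 VDR-UAS-bla HEK 293T cells were plated and incubated 4 h at 37C, then dosed with compound plus 3 nM (final) 1-alpha,25-dihydroxyvitamin D3 for 16 h. After the 2 h beta-lactamase read, viability in the same wells was read as CellTiter-Glo luminescence after 30 min at room temperature.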

Assay [11] can be described thus: qHTS assay to identify small molecule agonists of the NFkB signaling pathway (AID 1159509; active = well fitted curve in the direction sought with a large enough effect in the signal ratio in the repeat runs, not every such curve was filed as active; the % refers to the signal ratio; note: series mostly up to about 61 µM). A digest of the protocol:
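NFkB-bla ME-180 cells with a beta-lactamase reporter under an NF-kB response element were plated overnight, treated with compounds in DMSO for 5 hr at 37 C, then loaded with FRET substrate for 1.5 hr at room temperature.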

Assay [12] can be described thus: qHTS assay to identify small molecule agonists of the NFkB signaling pathway - cell viability counter screen (AID 1159515; calls by dose curve; note: series mostly up to about 61 µM; nearly all actives have a fitted effect of over 55% in size). A digest of the protocol: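 NFkB-bla ME-180 cells, 2,000/well, were plated overnight at 37 C, 5% CO2, then exposed to compounds in DMSO for 5 hr. After the bla FRET read, CellTiter-Glo was added to the same wells; luminescence was read after 30 min at room temperature.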

Assay [13] can be described thus: qHTS assay to identify small molecule agonists of the endoplasmic reticulum stress response signaling pathway (AID 1159516; active = well fitted activation curve with a large enough effect in the signal ratio in the repeat runs, not every such curve was filed as active; the % refers to the signal ratio). The essentials: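 CellSensor ESRE-bla HeLa cells, carrying a beta-lactamase reporter driven by the ER stress response element, were plated overnight and exposed to compounds for 5 hr at 37 C. Reporter activity was read as FRET substrate fluorescence after 2 hr at room temperature.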

Assay [14] is described as follows: qHTS assay to identify small molecule agonists of the endoplasmic reticulum stress response signaling pathway - cell viability counter screen (AID 1159517; calls by dose curve). The essentials: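 Luminescence readout: CellTiter-Glo, 30 min RT, same wells as the ESRE-bla reporter read. HeLa ESRE-bla, 1,500 cells/well, o/n 37 C; cpd 5 hr 37 C/5% CO2.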
A short description of assay [15]: qHTS assay to identify small molecule antagonists of the retinoid-related orphan receptor gamma (ROR-gamma) signaling pathway - cell viability counter screen (AID 1159520). Note: nearly all actives have a fitted effect of over 50% in size. The essentials:
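Tet-on ROR gamma CHO cells (1,000/well) were plated 4 hr, given compounds in DMSO for 2 hr at 37 C, then induced with 1 uM final doxycycline for 16 hr. Viability was read as ATP by CellTiter-Glo luminescence after 30 min.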

The target in assay [16] is Nuclear receptor ROR-gamma (Homo sapiens) (UniProt P51449). The experiment in a line: qHTS assay to identify small molecule antagonists of the retinoid-related orphan receptor gamma (ROR-gamma) signaling pathway (AID 1159521). A digest of the protocol:
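Tet-on ROR-gamma CHO cells with ROR response element-luciferase reporter; compounds added 2 hr before 1 uM doxycycline induction, then 16 hr at 37 C. Antagonism scored as decreased ONE-Glo luminescence.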

Assay [17] in a line: qHTS assay to identify small molecule agonists of the AP-1 signaling pathway - cell viability counter screen (AID 1159525; calls by dose curve; note: nearly all actives have a fitted effect of over 55% in size). A digest of the protocol: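 ME-180 AP-1-bla, 2500 cells/well, Opti-MEM + 0.5% dialyzed FBS; overnight 37 °C; cpd 15-pt titration, 5 h 37 °C; CellTiter-Glo 30 min RT; luminescence read; normalised to TOAB and DMSO controls.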
A short description of assay [18]: qHTS assay to identify small molecule agonists of the AP-1 signaling pathway (AID 1159526; calls by dose curve; note: potency is the fitted concentration of half-maximal effect).
The target in assay [19] is Bile acid receptor (Homo sapiens) (UniProt Q96RI1). Nature of the assay: qHTS assay to identify small molecule agonists of the farnesoid-X-receptor (FXR) signaling pathway (AID 743220; active = well fitted activation curve with a large enough effect in the signal ratio in the repeat runs, not every such curve was filed as active; the % refers to the signal ratio). The essentials:
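Beta-lactamase reporter under UAS control in GeneBLAzer FXR HEK 293T cells (5000/well) measured with LiveBLAzer FRET substrate after 2 h at room temperature. Compound exposure lasted 16 h at 37C.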

Chain of Vitamin D3 receptor (Homo sapiens) (P11473 whole entry, looked up): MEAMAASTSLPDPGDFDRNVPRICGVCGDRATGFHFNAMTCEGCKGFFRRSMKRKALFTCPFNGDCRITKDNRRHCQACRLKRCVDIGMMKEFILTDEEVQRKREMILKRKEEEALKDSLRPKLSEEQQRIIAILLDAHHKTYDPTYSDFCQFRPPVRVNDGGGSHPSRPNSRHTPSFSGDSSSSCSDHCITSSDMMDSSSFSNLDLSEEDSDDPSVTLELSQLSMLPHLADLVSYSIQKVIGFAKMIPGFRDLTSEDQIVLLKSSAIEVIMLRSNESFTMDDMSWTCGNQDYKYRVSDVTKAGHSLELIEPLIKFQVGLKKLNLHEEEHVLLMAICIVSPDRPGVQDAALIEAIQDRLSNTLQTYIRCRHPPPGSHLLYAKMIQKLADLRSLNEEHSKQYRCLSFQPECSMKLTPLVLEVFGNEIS
Chain of Bile acid receptor (Homo sapiens) (Q96RI1 whole entry, looked up): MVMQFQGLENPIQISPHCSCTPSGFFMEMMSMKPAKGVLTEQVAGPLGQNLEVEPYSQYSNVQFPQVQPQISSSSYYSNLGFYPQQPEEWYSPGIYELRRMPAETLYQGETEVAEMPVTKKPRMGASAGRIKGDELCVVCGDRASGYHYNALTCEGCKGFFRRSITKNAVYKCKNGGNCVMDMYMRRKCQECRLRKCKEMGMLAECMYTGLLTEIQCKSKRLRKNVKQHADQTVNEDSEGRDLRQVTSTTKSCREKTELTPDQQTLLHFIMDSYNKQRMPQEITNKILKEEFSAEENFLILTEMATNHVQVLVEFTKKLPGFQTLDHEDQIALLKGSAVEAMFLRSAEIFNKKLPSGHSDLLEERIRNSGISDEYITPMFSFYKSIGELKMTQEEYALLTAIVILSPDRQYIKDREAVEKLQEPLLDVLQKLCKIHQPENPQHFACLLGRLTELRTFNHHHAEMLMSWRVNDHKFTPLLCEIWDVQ
Chain of Peroxisome proliferator-activated receptor delta (Homo sapiens) (Q03181 whole entry, looked up): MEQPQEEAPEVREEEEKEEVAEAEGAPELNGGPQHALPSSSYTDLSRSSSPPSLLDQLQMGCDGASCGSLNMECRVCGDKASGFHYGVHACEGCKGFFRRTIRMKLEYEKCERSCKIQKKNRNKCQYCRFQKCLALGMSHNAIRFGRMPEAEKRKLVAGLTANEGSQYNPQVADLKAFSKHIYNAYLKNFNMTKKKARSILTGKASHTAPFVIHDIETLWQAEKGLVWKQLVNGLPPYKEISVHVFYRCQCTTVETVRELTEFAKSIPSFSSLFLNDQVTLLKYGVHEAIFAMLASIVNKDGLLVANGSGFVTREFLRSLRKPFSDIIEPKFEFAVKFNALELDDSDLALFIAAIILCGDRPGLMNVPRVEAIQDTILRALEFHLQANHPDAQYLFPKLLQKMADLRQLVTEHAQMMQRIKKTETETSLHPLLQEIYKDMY

As for `Sc1ccccc1`, the Potency entry in assay [1], in assay [5], in assay [6], in assay [9] and in assay [16] was “inactive” each time. The molecule was classed as inactive in assay [2], in [3], in assay [4], in [7], in [8] and in assay [10]. The molecule was classed as inactive in [11], in [12], in [13], in assay [14], in assay [15] and in assay [17]. Besides, the Potency in [18] was 49.7 µM (active) and inactive.
For `O=[N+]([O-])c1ccc(Cl)c(Cl)c1`, the Potency result in [1], in [5], in assay [6], in [9], in [16] and in assay [18] was “inactive” each time. Further, the outcome in assay [2], in [3], in assay [4], in [19], in [7] and in [8] was inactive. The outcome in [11], in assay [12], in [13], in [14], in [15] and in [17] was inactive.
For the molecule `Cl[C@H]1OCCO[C@@H]1Cl`, the Potency result in assay [1], in assay [5], in assay [6], in [9], in assay [16] and in assay [18] was “inactive” in each case. In addition, the result in [2], in [3], in assay [4], in assay [19], in assay [10] and in assay [11] was inactive. For the same molecule, the result in assay [12], in [13], in [14], in assay [15] and in [17] was inactive.
In the case of `C[C@H]1C(=O)O[C@@H]2CCN3CC=C(COC(=O)[C@](C)(O)[C@]1(C)O)[C@H]23`, the Potency result in [1], in assay [5], in assay [6], in assay [9], in assay [16] and in assay [18] was “inactive” in each case. Besides, the outcome in assay [2], in assay [3], in assay [4], in [19], in assay [7] and in assay [8] was inactive. Besides, the molecule was classed as inactive in [10], in assay [11], in assay [12], in assay [13], in assay [14] and in [15]. Moreover, in [17], the result was inactive.
In the case of `O=C(O)C1C(C(=O)O)C2(Cl)C(Cl)=C(Cl)C1(Cl)C2(Cl)Cl` (stereo unspecified), the Potency entry in assay [1], in assay [5], in assay [6], in assay [9], in [16] and in assay [18] was “inactive” each time. Also, the outcome in [2], in assay [3], in assay [4], in [19], in assay [11] and in [12] was inactive. Further, the molecule was called inactive in assay [13], in [14], in assay [15] and in assay [17].
In the case of `[N-]=[N+]=CC(=O)OC[C@H](N)C(=O)O`, the Potency result in assay [1], in assay [5], in assay [6], in assay [9], in assay [16] and in [18] was “inactive” throughout. Also, the molecule was classed as inactive in assay [2], in assay [3], in assay [4], in [19], in assay [7] and in assay [8]. The result in assay [11], in assay [12], in assay [13], in [14], in assay [15] and in assay [17] was inactive.
Take `COC(=O)Nc1cccc(OC(=O)Nc2cccc(C)c2)c1`: the Potency result in assay [1], in assay [5], in assay [6], in [9], in assay [16] and in [18] was “inactive” throughout. Also, the result in assay [2], in [3], in assay [4], in assay [19], in assay [10] and in [11] was inactive. Moreover, the call in [12], in assay [13], in [14], in assay [15] and in assay [17] was inactive.
As to `CNC(=O)Oc1cccc2ccccc12`, the Potency entry in assay [1], in assay [5], in assay [6], in assay [9], in [16] and in [18] was “inactive” each time. For the same molecule, the result in assay [2], in [3], in assay [4], in assay [19], in [7] and in assay [8] was inactive. For the same molecule, the result in assay [11], in assay [12], in assay [13], in [14], in assay [15] and in assay [17] was inactive.
